The values below come from PubChem BioAssay (Tox21).

Values without a mark were called inactive. Inconclusive results are not listed. Calls of active or inactive are those of the source. Unless noted, calls follow the shape of the full dose curve.

A short description of assay [1]: Nuclear factor erythroid 2-related factor 2/antioxidant responsive element (Nrf2/ARE) small molecule agonists: qHTS cell viability counter screen in human keratinocytes (AID 1919968; active = well fitted curve in the direction sought with a large enough effect in the repeat runs; an effect the other way counts as inactive or inconclusive; also: nearly all actives have a fitted effect of over 55% in size). A digest of the protocol: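 CellTiter-Fluor fluorescence, read 1 h after reagent, gave viability in the same wells as the ARE-luciferase assay. KeratinoSens cells (1,500/well) had 23 h compound exposure at 37 C/5% CO2 following 5 h plating.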

A short description of assay [2]: Nuclear factor erythroid 2-related factor 2/antioxidant responsive element (Nrf2/ARE) small molecule agonists: luciferase reporter gene qHTS assay in human keratinocytes (AID 1919969). Also: nearly all actives have a fitted effect of over 35% in size.
The target of assay [3] is Gonadotropin-releasing hormone receptor (Homo sapiens) (UniProt P30968). Description: Human gonadotropin-releasing hormone receptor (GnRHR) small molecule agonists, calcium flux assay in GnRHR-HEK293 cells (AID 1920063). Also: nearly all actives have a fitted effect of over 35% in size. In a few lines:
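Agonist mode: compounds at 15 concentrations, in triplicate, went onto calcium dye-loaded GnRHR-HEK293 cells. Intracellular calcium was then followed as 480/540 nm fluorescence at 1 s intervals over 3 min.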

Assay [4] has as its target KiSS-1 receptor (Homo sapiens) (UniProt Q969F8). Briefly: Human kisspeptin (KISS1R) small molecule agonists, calcium flux assay in KISS1R-HEK293 cells (AID 1920064; active = well fitted curve in the direction sought with a large enough effect in the repeat runs; an effect the other way counts as inactive or inconclusive). A digest of the protocol: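 Agonist mode: intracellular calcium rise tracked at 1 s intervals over 3 min (480/540 nm) immediately after compound addition to dye-loaded KISS1R-HEK293 stable cells. Each compound tested at 15 concentrations in triplicate.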

A short description of assay [5]: G protein-coupled receptor (GPCR) small molecule agonists, calcium flux assay: HEK293 wild type cell line counter screen (AID 1920065). In a few lines:
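Calcium flux counter screen: compound added in agonist mode at 15 concentrations in triplicate to dye-loaded parental HEK293 cells. Fluorescence (480/540) read kinetically for 3 min; ATP served as positive control.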

A short description of assay [6]: p53 small molecule agonists, cell-based qHTS assay with human liver microsomes (AID 1963577). A digest of the protocol:
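Fluorescence of the beta-lactamase reporter in p53RE-bla cells, detected with LiveBLAzer substrate (2 h, room temperature, dark), served as the read-out after 16 h compound exposure at 37 C with human liver microsomes and NADPH, each 0.5 mg/mL final.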

Assay [7] can be described thus: p53 small molecule agonists, cell-based qHTS assay with rat liver microsomes (AID 1963578). A digest of the protocol: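 Cells carrying a p53 response element–beta-lactamase reporter were plated and rested 5 h, then dosed with compound in DMSO plus rat liver microsomes and NADPH, each at 0.5 mg/mL final. After 16 h at 37 C, LiveBLAzer substrate was added for 2 h.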

Assay [8] in a line: p53 small molecule agonists, cell-based qHTS assay with human liver microsomes: qHTS cell viability counter screen (AID 1963579). Also: nearly all actives have a fitted effect of over 45% in size. In a few lines:
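Cytotoxicity counter screen: p53RE-bla, 4,000 cells/well; 5 h settle, 37 C/5% CO2; cpd + HLM 0.5 mg/mL + NADPH 0.5 mg/mL (final); 16 h, 37 C; CellTiter-Glo, 30 min RT, luminescence.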

Assay [9] is described as follows: p53 small molecule agonists, cell-based qHTS assay with rat liver microsomes: qHTS cell viability counter screen (AID 1963580). Also: nearly all actives have a fitted effect of over 45% in size. A digest of the protocol: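 Cytotoxicity counter screen: intracellular ATP measured by CellTiter-Glo luminescence in the same wells as the beta-lactamase reporter read, on HCT-116 p53RE-bla cells exposed 16 h at 37 C to compounds with rat liver microsomes and NADPH, each 0.5 mg/mL final.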

Assay [10] can be described thus: p53 small molecule agonists, cell-based qHTS assay: qHTS cell viability counter screen (AID 1963581). Also: nearly all actives have a fitted effect of over 45% in size. A digest of the protocol: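 Counter screen read by CellTiter-Glo luminescence (ATP content, 30 min at room temperature), run in the same wells as the beta-lactamase reporter read. HCT-116 p53RE-bla cells saw compounds for 16 h at 37 C.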
Assay [11] is described as follows: p53 small molecule agonists, cell-based qHTS assay (AID 1963582; active = well fitted activation curve with a large enough effect in the signal ratio in the repeat runs, not every such curve was filed as active; the % refers to the signal ratio). A digest of the protocol:
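Read-out is beta-lactamase FRET fluorescence after 2 h at room temperature with LiveBLAzer B/G substrate. p53 response element-bla cells were treated 16 h at 37 C with compounds in DMSO, added 5 h after seeding.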

Assay [12] concerns the target 5-hydroxytryptamine receptor 2A (Homo sapiens) (UniProt P28223). Briefly: 5-hydroxytryptamine receptor 2A (HTR2A) small molecule antagonists, cell-based qHTS assay (AID 1963586). Also: nearly all actives have a fitted effect of over 45% in size. A digest of the protocol: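 CHO cells stably expressing human HTR2A were plated for 18 h at 37 C, then loaded with calcium dye for 1 h. Compounds were preincubated 5 min at room temperature before DOI (4 nM solution) was added. Kinetic fluorescence was read for 3 min.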

Assay [13] has the same target. Description: 5-hydroxytryptamine receptor 2A (HTR2A) small molecule agonists, cell-based qHTS assay (AID 1963587). Also: nearly all actives have a fitted effect of over 30% in size. In a few lines:
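CHO cells stably expressing human HTR2A, plated 18 h, loaded with calcium dye 1 h at 37 C. Agonist mode: compounds added and intracellular calcium fluorescence recorded kinetically for 2 min at 1 sec intervals.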

For assay [14], the target named is Muscarinic acetylcholine receptor M1 (Homo sapiens) (UniProt P11229). Description: Cholinergic receptor muscarinic 1 (CHRM1) small molecule antagonists, cell-based qHTS assay (AID 1963588). Also: nearly all actives have a fitted effect of over 40% in size. A digest of the protocol:
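Compounds were tested at 15 concentrations in three independent runs. Dye-loaded CHRM1-CHO cells were exposed 5 min at room temperature before stimulation by acetylcholine added at 50nM. Intracellular calcium was read kinetically on FDSS for 3 min.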

For assay [15] the target is unchanged. Description: Cholinergic receptor muscarinic 1 (CHRM1) small molecule agonists, cell-based qHTS assay (AID 1963589). Also: nearly all actives have a fitted effect of over 35% in size. A digest of the protocol:
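Agonist-mode calcium-flux screen: compounds at 15 concentrations, three independent runs, were pin-transferred onto dye-loaded human CHRM1-CHO cells. Fluorescence was then recorded kinetically every second over minutes.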

A short description of assay [16]: cAMP Responsive Elements (CRE) small molecule agonists, cell-based qHTS assay (AID 1963590). A digest of the protocol:
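Agonist mode: compound added to CRE-bla HEK 293T cells (2,000/well, 18 h after plating) for 3 h at 37 C/5% CO2. Reporter activity detected via FRET beta-lactamase substrate, 2 h room-temperature loading.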

Assay [17] concerns the target Beta-2 adrenergic receptor (Homo sapiens) (UniProt P07550). Description: Adrenergic beta2 receptor (ADRB2) small molecule antagonists, cell-based qHTS assay (AID 1963592). Also: series mostly up to about 92 µM; nearly all actives have a fitted effect of over 50% in size. In a few lines:
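Assay format: CHO-ADRB2 cells, 18-20hr seeding at 37C/5% CO2, then compound plus 1nM isoproterenol agonist mix for 0.5hr RT. Homogeneous time-resolved fluorescence cAMP detection after 1hr, expressed as 665/615 nm ratio.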

The target of assay [18] is D(2) dopamine receptor (Homo sapiens) (UniProt P14416). Briefly: Dopamine D2 receptor (DRD2) small molecule agonists, cell-based qHTS assay (AID 1963594). Also: nearly all actives have a fitted effect of over 35% in size. Also: potency is read from the fitted curve at half-maximal effect. In a few lines:
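HEK293 cells stably expressing human DRD2, pre-treated with PDE inhibitor Ro20-1724 (0.1 mM final) and compound 10 min at room temperature, then stimulated with NKH477 (200nM […]) for 30 min. cAMP read by HTRF (665/620 nm).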

Assay [19] has the same target. Description: Dopamine D2 receptor (DRD2) small molecule antagonists, cell-based qHTS assay (AID 1963595; active = well fitted inhibition curve with a large enough effect in the signal ratio in the repeat runs, with a control signal flat; the % refers to the signal ratio). A digest of the protocol:
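Human DRD2 antagonist qHTS measuring cAMP by HTRF. The cells are exposed to compound for 10 min, then to NKH477 (200 nM) and quinpirole (12 nM) for 30 min at RT, with Ro20-1724 (0.1 mM) present throughout.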

Assay [20] is described as follows: cAMP Responsive Elements (CRE) small molecule antagonists, cell-based qHTS assay (AID 1963591; active = well fitted inhibition curve with a large enough effect in the signal ratio in the repeat runs, not every such curve was filed as active; the % refers to the signal ratio). In a few lines: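 Antagonist mode: compounds are added alongside the adenylyl cyclase activator NKH477 (0.25 uM final) to CRE-bla HEK293T cells for 3 h. LiveBLAzer FRET substrate, 2 h at room temperature, reports bla expression.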
% is scaled to controls: 0 for no effect and ±100 for the full control effect.

Sequence of Beta-2 adrenergic receptor (Homo sapiens) (P07550 whole entry, looked up): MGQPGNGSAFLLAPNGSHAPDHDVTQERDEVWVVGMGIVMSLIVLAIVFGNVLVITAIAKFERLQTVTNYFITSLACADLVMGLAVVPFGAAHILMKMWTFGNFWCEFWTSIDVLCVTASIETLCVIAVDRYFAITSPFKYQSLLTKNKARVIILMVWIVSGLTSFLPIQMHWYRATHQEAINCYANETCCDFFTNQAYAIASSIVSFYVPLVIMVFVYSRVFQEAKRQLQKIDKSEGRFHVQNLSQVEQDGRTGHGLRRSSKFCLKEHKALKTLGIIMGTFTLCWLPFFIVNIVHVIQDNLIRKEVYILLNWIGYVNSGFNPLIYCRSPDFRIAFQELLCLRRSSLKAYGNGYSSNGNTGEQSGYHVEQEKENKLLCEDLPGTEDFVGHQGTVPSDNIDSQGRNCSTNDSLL
Sequence of D(2) dopamine receptor (Homo sapiens) (P14416 whole entry, looked up): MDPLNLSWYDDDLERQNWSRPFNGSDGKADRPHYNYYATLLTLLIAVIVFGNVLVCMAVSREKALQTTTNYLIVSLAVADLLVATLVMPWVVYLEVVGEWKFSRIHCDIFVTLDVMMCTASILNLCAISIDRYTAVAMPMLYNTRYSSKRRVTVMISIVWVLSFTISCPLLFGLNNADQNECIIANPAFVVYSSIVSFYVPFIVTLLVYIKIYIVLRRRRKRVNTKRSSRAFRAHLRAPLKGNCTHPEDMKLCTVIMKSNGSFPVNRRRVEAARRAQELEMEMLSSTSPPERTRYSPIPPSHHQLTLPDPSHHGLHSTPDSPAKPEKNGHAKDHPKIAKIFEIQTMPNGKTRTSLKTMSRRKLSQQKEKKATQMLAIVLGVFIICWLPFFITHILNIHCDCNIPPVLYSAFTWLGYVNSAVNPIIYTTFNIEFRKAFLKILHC
Sequence of Gonadotropin-releasing hormone receptor (Homo sapiens) (P30968 whole entry, looked up): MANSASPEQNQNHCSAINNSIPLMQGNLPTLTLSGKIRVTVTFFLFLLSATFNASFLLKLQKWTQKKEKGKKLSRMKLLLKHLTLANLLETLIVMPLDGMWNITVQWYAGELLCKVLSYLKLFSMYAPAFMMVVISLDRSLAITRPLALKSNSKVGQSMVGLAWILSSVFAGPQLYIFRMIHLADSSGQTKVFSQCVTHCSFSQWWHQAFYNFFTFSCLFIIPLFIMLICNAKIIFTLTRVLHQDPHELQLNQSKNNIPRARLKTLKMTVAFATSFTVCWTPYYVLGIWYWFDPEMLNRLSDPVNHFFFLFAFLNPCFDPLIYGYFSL
Sequence of KiSS-1 receptor (Homo sapiens) (Q969F8 whole entry, looked up): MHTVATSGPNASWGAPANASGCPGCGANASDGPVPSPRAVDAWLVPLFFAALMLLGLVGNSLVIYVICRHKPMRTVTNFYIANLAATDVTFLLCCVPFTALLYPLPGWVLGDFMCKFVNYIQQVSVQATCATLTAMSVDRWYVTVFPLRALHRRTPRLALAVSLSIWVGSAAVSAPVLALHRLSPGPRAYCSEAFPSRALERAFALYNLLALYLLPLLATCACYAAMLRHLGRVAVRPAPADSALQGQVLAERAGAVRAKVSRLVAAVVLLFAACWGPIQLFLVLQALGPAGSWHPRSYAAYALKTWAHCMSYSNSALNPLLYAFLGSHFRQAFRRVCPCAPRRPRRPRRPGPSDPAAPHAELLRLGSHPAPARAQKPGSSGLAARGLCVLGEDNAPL
Sequence of Muscarinic acetylcholine receptor M1 (Homo sapiens) (P11229 whole entry, looked up): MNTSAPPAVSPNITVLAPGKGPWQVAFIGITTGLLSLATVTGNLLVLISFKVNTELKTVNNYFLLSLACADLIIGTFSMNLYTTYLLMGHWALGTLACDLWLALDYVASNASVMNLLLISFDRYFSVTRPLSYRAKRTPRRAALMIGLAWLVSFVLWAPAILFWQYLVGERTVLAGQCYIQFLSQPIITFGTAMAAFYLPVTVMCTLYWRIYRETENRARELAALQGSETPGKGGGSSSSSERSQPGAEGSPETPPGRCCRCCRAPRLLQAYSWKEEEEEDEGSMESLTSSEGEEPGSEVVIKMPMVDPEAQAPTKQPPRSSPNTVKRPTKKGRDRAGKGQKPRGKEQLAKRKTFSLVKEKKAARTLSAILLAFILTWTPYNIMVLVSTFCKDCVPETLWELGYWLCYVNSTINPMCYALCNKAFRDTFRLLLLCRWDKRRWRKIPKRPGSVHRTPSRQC
Sequence of 5-hydroxytryptamine receptor 2A (Homo sapiens) (P28223 whole entry, looked up): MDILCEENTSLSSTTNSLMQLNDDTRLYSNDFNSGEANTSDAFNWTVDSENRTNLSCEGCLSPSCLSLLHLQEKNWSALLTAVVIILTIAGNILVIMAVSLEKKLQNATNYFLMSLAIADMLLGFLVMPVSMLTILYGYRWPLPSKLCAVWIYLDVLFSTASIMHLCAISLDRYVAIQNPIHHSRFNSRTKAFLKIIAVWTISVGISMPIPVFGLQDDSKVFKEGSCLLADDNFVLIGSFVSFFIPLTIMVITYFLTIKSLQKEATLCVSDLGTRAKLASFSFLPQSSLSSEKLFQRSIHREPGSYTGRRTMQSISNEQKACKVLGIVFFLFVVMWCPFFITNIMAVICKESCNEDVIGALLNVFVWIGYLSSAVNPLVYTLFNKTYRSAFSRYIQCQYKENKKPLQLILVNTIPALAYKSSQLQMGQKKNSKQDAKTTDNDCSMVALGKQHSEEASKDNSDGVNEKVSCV

For `CN(C)CCCNCCCN`, the Potency result in assay [1], in [2], in assay [3], in assay [4], in assay [5] and in assay [6] was “inactive” throughout. The Potency result in [7], in assay [8], in assay [9], in assay [10], in assay [11] and in assay [12] was “inactive” throughout. Also, the Potency entry in [13], in [14], in [15], in [16], in [17] and in [18] was “inactive” throughout. Besides, in assay [19], the Potency entry was “inactive”.
In the case of `O=C(O)[C@@H](O)[C@H](O)[C@H](O)[C@@H](O)C(=O)O`, the Potency entry in [1], in [2], in [3], in assay [4], in assay [5] and in [6] was “inactive” in each case. Also, the Potency result in [7], in [8], in assay [9], in assay [10], in assay [11] and in [12] was “inactive” in each case. Further, the Potency entry in [13], in [14], in assay [15], in assay [20], in [17] and in assay [18] was “inactive” in each case. Further, the Potency result in assay [19] was “inactive”.
For the compound `C=C1CC/C=C(\C)CC[C@@H]2[C@@H]1CC2(C)C`, the Potency entry in assay [1], in assay [2], in assay [3], in [4], in [5] and in [6] was “inactive” throughout. The Potency entry in [7], in [8], in assay [9], in assay [10], in [11] and in assay [12] was “inactive” in each case. For the same compound, the Potency result in [13], in assay [14], in assay [15], in assay [16], in assay [17] and in assay [18] was “inactive” in each case. Also, the Potency entry in assay [19] was “inactive”.
As for `CCN1CCc2nc(N)oc2CC1`, the Potency entry in assay [1], in assay [2], in [3], in assay [4], in assay [5] and in assay [6] was “inactive” throughout. The Potency result in [7], in assay [8], in assay [9], in assay [10], in [11] and in [12] was “inactive” each time. Moreover, the Potency result in assay [13], in [14], in [15], in assay [16], in assay [17] and in [19] was “inactive” throughout. Besides, in assay [18], the Potency is 26.6 µM (active).
On to `CCCCC(CC)CCC(CC(C)C)OS(=O)(=O)O` (stereo not drawn), for which the Potency result in assay [1], in [2], in [3], in assay [4], in assay [5] and in [6] was “inactive” in each case. Further, the Potency entry in assay [7], in [8], in assay [9], in [10], in assay [11] and in assay [12] was “inactive” in each case. For the same compound, the Potency entry in assay [13], in assay [14], in [15], in assay [16], in assay [17] and in assay [18] was “inactive” each time. Further, the Potency entry in [19] was “inactive”.
On to `CC1(C)C2=CCCC(C)(C)[C@]23CC[C@H]1C3`, for which the Potency result in [1], in [2], in [3], in assay [4], in assay [5] and in [6] was “inactive” each time. For the same compound, the Potency result in assay [7], in assay [8], in [9], in assay [10], in assay [11] and in assay [12] was “inactive” throughout. Further, the Potency entry in assay [13], in [14], in assay [15], in assay [16], in assay [17] and in assay [18] was “inactive” each time. Further, the Potency result in [19] was “inactive”.
Regarding `C=CCCCCCCCCCCC`, the activity change, negative = cytotoxicity in assay [1] is -0.936% [at 8.39 µM]; in assay [8], 1.8% [at 5.99 µM]; in [9], -1.27% [at 5.99 µM]; in assay [10] it was 18.8% [at 5.99 µM]. Moreover, the activity, positive = activation in [2] was -0.901% [at 8.39 µM]. In addition, in [3], the activity change was -0.462% [at 5.22 µM, hits give high values]. Also, the activation in assay [4] is 3.21% [at 6.97 µM]; in [5], -0.84% [at 5.23 µM]; in assay [6], 1.56% [at 5.99 µM]; in assay [7], -3.89% [at 5.99 µM]; in assay [11], 0.37% [at 5.99 µM]; in [13], 0.539% [at 7.02 µM]. The results for the activation in assay [15], in [16] and in [18] were -0.585% [at 6.97 µM], -0.0768% [at 8.39 µM] and -0.7% [at 8.39 µM], respectively. Besides, the activity, negative = inhibition in assay [12] was 4.71% [at 5.62 µM]; in [14] it was -16.9% [at 5.58 µM]. Besides, the activity change, negative = inhibition is -1.18% [at 8.39 µM] in assay [17] and -0.184% [at 8.38 µM] in assay [19].
